{"source": "a collection of fitness landscapes (doi:10.1016/j.celrep.2020.107928)", "parents": {"B1": {"name": "Caulobacter ParB omega fusion; a variant is named by its letters at X, in order, B8GW30 (parent)", "chain": "MESVVVGEPGMSEGRRGLGRGLSALLGEVDAAPAQAPGEQLGGSREAPIEILQRNPDQPRRTFREEDLEDLSNSIREKGVLQPILVRPSPDTAGEYQIVAGERAWRAAQRAGLKTVPIMVRELDDLAVLEIGIIENVQRADLNVLEEALSYKVLMEKFERTQENIAQTIGKSXSHVANXMRLLXLPDEVQSYLVSGELTAXHARAIAAAADPVALAKQIIEGGLSVRETEALARKAPNLSAGKSKGGRPPRVKDTDTQALESDLSSVLGLDVSIDHRGSTGTLTITYATLEQLDDLCNRLTRGI"}}, "note": "In all, about 81,000 sequences were measured (“one-hybrid fitness for binding parS DNA”: median about -0.17, highest 2% from about 0.51 on). The entries come from a sample that favours the highest values as a whole.", "data": [{"variants_of": "B1", "test": "one-hybrid fitness for binding parS DNA (scaled: cognate 1, non-cognate 0); higher = stronger binding", "details": "with parS DNA site", "in_short": "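Pre- and post-selection plasmids were Illumina-sequenced, three replicate libraries were pooled, and any variant with under 10 reads was removed. The libraries were Caulobacter ParB with four specificity codons randomised, selected in E. coli USO through a HIS3 reporter whose site is 19 bp from the promoter. Cells grew 48 hours at 37°C on M9 without histidine, with 0.1 mM IPTG and 5 mM 3-AT. Fitness is the log change in variant-to-wild-type read ratio, rescaled against cognate and non-cognate.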", "values": [{"variant": "VRSR", "one-hybrid fitness for binding parS DNA": "≤ 0.2"}, {"variant": "VFSG", "one-hybrid fitness for binding parS DNA": "≤ 0.2"}, {"variant": "HISS", "one-hybrid fitness for binding parS DNA": "≤ 0.2"}, {"variant": "ADIG", "one-hybrid fitness for binding parS DNA": "≤ 0.2"}, {"variant": "PGTC", "one-hybrid fitness for binding parS DNA": "≤ 0.2"}, {"variant": "LVVH", "one-hybrid fitness for binding parS DNA": "≤ 0.2"}, {"variant": "HWLK", "one-hybrid fitness for binding parS DNA": "≤ 0.2"}, {"variant": "MKPK", "one-hybrid fitness for binding parS DNA": "≤ 0.2"}, {"variant": "SPFG", "one-hybrid fitness for binding parS DNA": "≤ 0.2"}, {"variant": "RLDM", "one-hybrid fitness for binding parS DNA": 0.299}, {"variant": "RLDR", "one-hybrid fitness for binding parS DNA": "≤ 0.2"}, {"variant": "RLNN", "one-hybrid fitness for binding parS DNA": 0.455}, {"variant": "RLNP", "one-hybrid fitness for binding parS DNA": "≤ 0.2"}, {"variant": "RLNT", "one-hybrid fitness for binding parS DNA": 0.908}, {"variant": "RLDT", "one-hybrid fitness for binding parS DNA": 0.806}, {"variant": "HMTH", "one-hybrid fitness for binding parS DNA": "≤ 0.2"}, {"variant": "YIMG", "one-hybrid fitness for binding parS DNA": "≤ 0.2"}, {"variant": "ADTW", "one-hybrid fitness for binding parS DNA": "≤ 0.2"}, {"variant": "VKGM", "one-hybrid fitness for binding parS DNA": "≤ 0.2"}, {"variant": "WSTL", "one-hybrid fitness for binding parS DNA": "≤ 0.2"}, {"variant": "RAKN", "one-hybrid fitness for binding parS DNA": 0.462}, {"variant": "RAVK", "one-hybrid fitness for binding parS DNA": "≤ 0.2"}, {"variant": "RAKT", "one-hybrid fitness for binding parS DNA": 0.824}, {"variant": "RAKD", "one-hybrid fitness for binding parS DNA": "≤ 0.2"}, {"variant": "RAVQ", "one-hybrid fitness for binding parS DNA": 0.23}, {"variant": "RAVT", "one-hybrid fitness for binding parS DNA": 0.77}, {"variant": "RMYE", "one-hybrid fitness for binding parS DNA": "≤ 0.2"}, {"variant": "FKCS", "one-hybrid fitness for binding parS DNA": "≤ 0.2"}, {"variant": "AGFC", "one-hybrid fitness for binding parS DNA": "≤ 0.2"}, {"variant": "RTFH", "one-hybrid fitness for binding parS DNA": 0.246}, {"variant": "RTAP", "one-hybrid fitness for binding parS DNA": "≤ 0.2"}, {"variant": "RTFP", "one-hybrid fitness for binding parS DNA": "≤ 0.2"}, {"variant": "RTAS", "one-hybrid fitness for binding parS DNA": 0.968}, {"variant": "RTFS", "one-hybrid fitness for binding parS DNA": 1.03}, {"variant": "RTAD", "one-hybrid fitness for binding parS DNA": "≤ 0.2"}, {"variant": "LFRV", "one-hybrid fitness for binding parS DNA": "≤ 0.2"}, {"variant": "GSFC", "one-hybrid fitness for binding parS DNA": "≤ 0.2"}, {"variant": "RVWI", "one-hybrid fitness for binding parS DNA": "≤ 0.2"}, {"variant": "RWVN", "one-hybrid fitness for binding parS DNA": "≤ 0.2"}, {"variant": "RWKH", "one-hybrid fitness for binding parS DNA": 0.228}, {"variant": "RWKP", "one-hybrid fitness for binding parS DNA": "≤ 0.2"}, {"variant": "RWVY", "one-hybrid fitness for binding parS DNA": "≤ 0.2"}, {"variant": "RWVS", "one-hybrid fitness for binding parS DNA": 0.616}, {"variant": "RWYY", "one-hybrid fitness for binding parS DNA": 0.248}, {"variant": "RWVP", "one-hybrid fitness for binding parS DNA": "≤ 0.2"}, {"variant": "RWKS", "one-hybrid fitness for binding parS DNA": 0.961}, {"variant": "RWKY", "one-hybrid fitness for binding parS DNA": 0.565}, {"variant": "YYVT", "one-hybrid fitness for binding parS DNA": "≤ 0.2"}, {"variant": "MVNS", "one-hybrid fitness for binding parS DNA": "≤ 0.2"}, {"variant": "FTLM", "one-hybrid fitness for binding parS DNA": "≤ 0.2"}, {"variant": "AFVL", "one-hybrid fitness for binding parS DNA": "≤ 0.2"}, {"variant": "RKKT", "one-hybrid fitness for binding parS DNA": 0.604}, {"variant": "RKKF", "one-hybrid fitness for binding parS DNA": 0.238}, {"variant": "RKVD", "one-hybrid fitness for binding parS DNA": "≤ 0.2"}, {"variant": "RKVR", "one-hybrid fitness for binding parS DNA": "≤ 0.2"}, {"variant": "RKVT", "one-hybrid fitness for binding parS DNA": 0.795}, {"variant": "RKKM", "one-hybrid fitness for binding parS DNA": 0.231}, {"variant": "RPEH", "one-hybrid fitness for binding parS DNA": "≤ 0.2"}, {"variant": "KRWH", "one-hybrid fitness for binding parS DNA": "≤ 0.2"}, {"variant": "QVGR", "one-hybrid fitness for binding parS DNA": "≤ 0.2"}, {"variant": "CDRV", "one-hybrid fitness for binding parS DNA": "≤ 0.2"}, {"variant": "YIYL", "one-hybrid fitness for binding parS DNA": "≤ 0.2"}, {"variant": "MNCF", "one-hybrid fitness for binding parS DNA": "≤ 0.2"}, {"variant": "ICRD", "one-hybrid fitness for binding parS DNA": "≤ 0.2"}, {"variant": "RIQD", "one-hybrid fitness for binding parS DNA": "≤ 0.2"}, {"variant": "RIQH", "one-hybrid fitness for binding parS DNA": "≤ 0.2"}, {"variant": "RCQS", "one-hybrid fitness for binding parS DNA": 0.986}, {"variant": "RPQS", "one-hybrid fitness for binding parS DNA": "≤ 0.2"}, {"variant": "RTQH", "one-hybrid fitness for binding parS DNA": 0.332}, {"variant": "RAQS", "one-hybrid fitness for binding parS DNA": 0.998}, {"variant": "RTQS", "one-hybrid fitness for binding parS DNA": 0.951}, {"variant": "RDQS", "one-hybrid fitness for binding parS DNA": "≤ 0.2"}, {"variant": "RTQD", "one-hybrid fitness for binding parS DNA": 0.202}, {"variant": "RAQD", "one-hybrid fitness for binding parS DNA": "≤ 0.2"}, {"variant": "RIQS", "one-hybrid fitness for binding parS DNA": 0.99}, {"variant": "RAQN", "one-hybrid fitness for binding parS DNA": 0.436}, {"variant": "CQTC", "one-hybrid fitness for binding parS DNA": "≤ 0.2"}, {"variant": "RWDL", "one-hybrid fitness for binding parS DNA": "≤ 0.2"}, {"variant": "WRAH", "one-hybrid fitness for binding parS DNA": "≤ 0.2"}, {"variant": "AEGK", "one-hybrid fitness for binding parS DNA": "≤ 0.2"}, {"variant": "AIFS", "one-hybrid fitness for binding parS DNA": "≤ 0.2"}, {"variant": "DPKT", "one-hybrid fitness for binding parS DNA": "≤ 0.2"}, {"variant": "RHQH", "one-hybrid fitness for binding parS DNA": "≤ 0.2"}, {"variant": "RMQS", "one-hybrid fitness for binding parS DNA": 1.02}, {"variant": "RFQS", "one-hybrid fitness for binding parS DNA": 1}, {"variant": "RHQS", "one-hybrid fitness for binding parS DNA": 0.927}, {"variant": "RHQN", "one-hybrid fitness for binding parS DNA": 0.382}, {"variant": "RFQN", "one-hybrid fitness for binding parS DNA": 0.457}, {"variant": "RSQS", "one-hybrid fitness for binding parS DNA": 0.984}, {"variant": "RSQN", "one-hybrid fitness for binding parS DNA": 0.427}, {"variant": "RSQD", "one-hybrid fitness for binding parS DNA": "≤ 0.2"}, {"variant": "RMQH", "one-hybrid fitness for binding parS DNA": 0.313}, {"variant": "RMQN", "one-hybrid fitness for binding parS DNA": 0.501}, {"variant": "RFQH", "one-hybrid fitness for binding parS DNA": "≤ 0.2"}, {"variant": "GAHD", "one-hybrid fitness for binding parS DNA": "≤ 0.2"}, {"variant": "TLCR", "one-hybrid fitness for binding parS DNA": "≤ 0.2"}, {"variant": "MEVG", "one-hybrid fitness for binding parS DNA": "≤ 0.2"}]}]}
